Sampled rows, rich in hits. Any-hit rate of the full collection: about 1.8%.
Sa RN4220 lethal: growth inhibition of S. aureus RN4220, primary screen, OD600; hit rate 0.33% among 330,000; AID 1259311, 2017; 16 h; inhibition, % (no concentration beside the values); in the data active means inhibition above about 85%;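 further: plate controls were untreated cells for no effect and reference antibiotic for full effect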
VHR inh abs: VHR1 phosphatase inhibitors, primary screen, biochemical, absorbance, uHTS. AID 1654, 2009. hit rate 0.52% among 290,000. Dual specificity protein phosphatase 3 (Homo sapiens), P51452. inhibition, % at 13.3 µM. recombinant VHR phosphatase, pNPP absorbance; in the data active means inhibition above about 50%
Target sequence (P51452 whole entry, looked up): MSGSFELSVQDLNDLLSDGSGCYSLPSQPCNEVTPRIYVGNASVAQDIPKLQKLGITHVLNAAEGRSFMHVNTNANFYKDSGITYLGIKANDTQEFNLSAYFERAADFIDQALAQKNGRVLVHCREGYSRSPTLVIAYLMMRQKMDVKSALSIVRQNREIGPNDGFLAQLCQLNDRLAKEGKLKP
Sa ugtP lethal: growth inhibition of ugtP-null S. aureus, primary screen, RN4220 ugtP deletion, OD600. AID 1259309, 2017. 16 h. hit rate 0.54% among 330,000. growth inhibition, % (concentration not given with the values); in the data active means growth inhibition above about 68%;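 further: plate controls were untreated wells for no effect and antibiotic for full effect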
PfHsp40 rescue: rescue of yeast from PfHsp40 toxicity, primary screen, S. cerevisiae, ATP luminescence | hit rate 0.68% among 340,000 | growth rescue, % at 12.5 µM | AID 504582, 2011 | S. cerevisiae expressing PfHsp40, growth rescue; in the data active means growth rescue above about 28%, passing the limit was not always enough;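 further: yeast W303a lacking pdr1 and pdr3 grown in galactose medium; growth measured after three days at 30 °C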
PrPC surface inh: inhibitors of human cell surface prion protein PrPC, primary screen, cell-based, TR-FRET; AID 720596, 2013; TR-FRET read-out; Major prion protein (Homo sapiens), P04156; inhibition, % at 13.8 µM; hit rate 0.43% among 370,000; in the data active means inhibition above about 24%; further: 0% = median of the test wells and 100% = reference compound wells
Starred values were filed as active, the others as inactive; nt = no result shown.

SMILES	Sa RN4220 lethal	VHR inh abs	Sa ugtP lethal	PfHsp40 rescue	PrPC surface inh
CCN(CC)c1ccc(C=NNC(=O)OC)c(O)c1	2.5	nt	-3.7	nt	nt
Cc1ccccc1OCC(=O)NN=C1CC(=O)CC(C)(C)C1	1.4	nt	3.6	nt	nt
CCC(CC)NC(=O)COC(=O)CCC(=O)c1cccs1	5.6	51.9*	0.6	-1.5	1.4
NC(=O)c1ccsc1NC(=O)c1ccc([N+](=O)[O-])o1	100.1*	nt	100.0*	0.7	-9.5
COc1cc(CCCN2C(=O)C(=O)NCC2CCCCN)cc(OC)c1OC (centres undefined)	5.8	nt	4.0	nt	nt
Cc1c(OCC(=O)NC2CC(C)(C)NC(C)(C)C2)ccc2c1oc(=O)c1ccccc12	-5.3	52.7*	0.8	1.0	-6.8
COc1ccc(Cc2c(Cl)ncnc2Cl)cc1	4.3	-0.3	3.5	-0.9	2.1
CCN(CC)CCCNC(=O)c1oc2ccc3c(c2c1C)C(O)CC(C)(C)O3 (centres undefined)	3.0	82.7	2.4	0.3	-7.9
COc1cc(C=NN2CCCCC2)cc([N+](=O)[O-])c1O	1.1	nt	-1.4	nt	nt
Cc1ccc(C(=O)Nc2ncc([N+](=O)[O-])s2)cc1	93.2*	-15.8	92.2*	6.2	-5.3
CC1(C)NC(=O)N(CCCOc2ccccc2Br)C1=O	nt	51.2*	nt	1.6	-2.3
Cc1c(Cc2ccccc2)c(NCCN(C)C)n2c(nc3ccccc32)c1C#N	2.5	25.3	9.4	170.6*	-9.0
COc1ccc(CC(=O)Nc2cccc(-c3csc(C)n3)c2)cc1	15.2	12.9	-1.9	4.8	-5.1
Cc1cc(C(=O)NNC(=O)c2ccc(Cl)cc2)c2ccccc2n1	6.8	nt	3.9	65.4*	2.8
N#Cc1c(N=Cc2ccc(-c3ccccc3C(=O)O)o2)sc2c1CCCC2	5.7	nt	8.0	nt	nt
S=C(Nc1ccc(Cl)cc1)c1nc2ccccc2s1	-6.6	2.7	-5.0	-0.8	3.9
O=C(OCc1ccccc1)c1cn(-c2ccccc2)nc1-c1ccncc1	5.7	17.7	-11.5	104.0*	-2.5
CCN(CC)c1ccc(C=NOCC(=O)N2CCCc3ccccc32)cc1	-3.4	nt	39.7	nt	nt
CC1(O)C[C@]2(C)N(O)C3CCCCC3N2O1 (some centres undefined)	3.7	nt	-4.6	nt	nt
CCOC(=O)c1ccc2c(c1)n(CC)c(/C=C/N(C)c1ccccc1)[n+]2CC	18.9	7.8	6.1	-0.5	-1.7
Oc1ccccc1-c1cc(-c2cccc(F)c2)n[nH]1	-6.9	10.0	-1.8	193.0*	-3.3
CC(=O)Oc1c(C)c2c3c(c1OC(C)=O)[C@@H](C)CC[C@@H]3[C@@H](C)C[C@H]2C=C(C)C	-10.0	nt	86.4*	2.2	3.0
COc1ccc(C(=O)NNC(=S)NC(=O)c2cc(-c3ccccc3)nc3ccccc23)cc1	84.5	20.5	22.3	-1.1	8.5
ON=C(c1ccc2c(c1)OCCO2)C1CCCCC1	-0.7	nt	-5.5	nt	nt
CCCOc1ccc(S(=O)(=O)n2cc(F)c(=O)[nH]c2=O)cc1	20.1	0.0	18.2	161.7*	-3.6
SMILES	Sa RN4220 lethal	VHR inh abs	Sa ugtP lethal	PfHsp40 rescue	PrPC surface inh
COc1ccc(C(=O)C=CNc2c(C)n(C)n(-c3ccccc3)c2=O)cc1OC	3.7	nt	-0.7	nt	nt
Nc1c(C(=O)Nc2nc3ccccc3s2)sc2nc(-c3cccs3)ccc12	79.7	20.9	99.3*	-1.0	nt
S=C(NCc1ccccc1)NC1CCCc2ccccc21 (centres undefined)	-2.1	32.5	1.9	35.8*	5.0
COc1ccc(CN(C(=O)c2snc(C(N)=O)c2N)C(CC(C)C)C(=O)NC2CCCCC2)cc1 (centres undefined)	0.8	25.5	0.4	0.0	-1.9
COc1ccc(C2C3C(=O)N(C(C)(C)C)C(=O)C3[C@]3(C)C(=O)N(c4cccc(Cl)c4)C(=O)N23)cc1 (some centres undefined)	6.0	nt	-9.8	nt	nt
O=[N+]([O-])c1ccc(S(=O)(=O)c2ccccc2)nc1	nt	9.5	nt	288.6*	24.0
CC(NC(=O)C12CC3CC(CC(C3)C1)C2)C(=O)NN=CC1=C(N2CCOCC2)/C(=C\c2ccccc2)CC1 (centres undefined)	-10.1	nt	-7.8	nt	nt
Cc1ccc(N2CC(C(=O)NC(C)CCc3ccccc3)CC2=O)cc1 (centres undefined)	1.7	52.8*	2.6	-0.6	-8.3
Cc1onc(-c2ccccc2)c1C(=O)NNC(=O)c1ccccc1O	13.8	nt	-0.6	68.0*	-6.5
O=C(NC(=S)Nc1ccccc1Br)C1CC1	4.7	9.6	10.3	0.2	0.3
O=C(O)CCS(=O)(=O)c1cc(Br)cc2c1N(C(=O)C1CC1)CC2	7.5	9.3	-72.4	-0.8	10.1
COc1ccc(NC(=O)Nc2cnccn2)c(OC)c1	6.4	30.2	1.3	-1.8	2.8
O=C1C=C(c2ccccc2)C(=O)N1Nc1ccccc1	4.5	11.6	4.9	263.5*	0.6
C/C(C=Nn1c(-c2ccco2)n[nH]c1=S)=C/c1ccccc1	25.6	nt	-18.1	nt	nt
COC(=O)c1ccc(-n2c(C)cc(C=Nn3cnnc3)c2C)cc1	7.0	nt	9.6	nt	nt
CCCc1cc(=O)oc2c(C)c(OCC(=O)NCCCN3CCOCC3)ccc12	1.4	53.4*	1.3	-1.5	-6.2
Cc1cccn2c(=O)c3cc(C(=O)NCc4ccccc4)c(=N)n(CCCN4CCOCC4)c3nc12	-1.9	nt	-10.8	0.4	-18.5
CC(NC(=O)c1ccc(Br)cc1)c1ccc2c(c1)CCCC2 (centres undefined)	-6.5	31.5	-11.5	137.5*	-2.4
CN(C)c1ccc(C(=O)Nc2nnc(-c3ccc(Cl)cc3)o2)cc1	10.7	10.8	1.3	-0.7	5.6
CCOC(=O)C(CC)n1cnc2c(nnn2-c2cccc(OC)c2)c1=O (centres undefined)	-0.9	53.0*	-2.8	-1.0	-1.2
CC(=NNC(=O)CNC(=O)c1ccc(Br)cc1)c1ccco1	-0.4	nt	1.4	nt	nt
CC(NC(=O)c1nc[nH]c1C(=O)NCCCCCN)C(=O)OCc1ccccc1 (centres undefined)	5.8	nt	0.7	nt	nt
CC(=N/O)/C(=N\O)c1ccc(C)o1	nt	15.3	nt	242.2*	-1.4
CC1CCC(C(C)C)C(OC(=O)Cn2c(COc3ccccc3)[n+](C)c3ccccc32)C1 (centres undefined)	100.6*	2.5	100.4*	0.8	-3.5
CC1(C)Oc2ccc(NC(=O)C3COc4ccccc4O3)cc2O1 (centres undefined)	-6.1	-18.5	-8.2	40.7*	-5.1
SMILES	Sa RN4220 lethal	VHR inh abs	Sa ugtP lethal	PfHsp40 rescue	PrPC surface inh
COc1ccc(C(=O)CC(=O)c2ccccc2O)cc1	-6.5	5.8	2.8	-0.6	-1.2
C#CCNC(=O)C1=CC(c2ccc3c(c2)OCO3)CC(OCCCCO)O1 (centres undefined)	5.7	nt	1.9	nt	nt
CC1CN(C(C)CO)C(=O)Cc2cc(NC(=O)CCC(F)(F)F)ccc2OC1CN(C)CC1CC1 (centres undefined)	-0.1	nt	2.4	nt	nt
Cc1cc(C)c2c(N)c(C(=O)c3ccccc3)oc2n1	2.6	49.6	-8.3	2.5	-3.4
COCC(=O)N1CCC(n2nccc2NC(=O)CCOc2ccccc2)CC1	-1.0	55.5*	-0.6	0.2	-1.9
CCOc1ccc(C(=O)Nc2cccc3nsnc23)cc1[N+](=O)[O-]	7.1	56.4*	-4.1	-0.6	-0.7
COC(=O)C(=N/Nc1ccccc1C(=O)OC)/C(C)=N/O	nt	8.7	nt	137.2*	-4.8
